Test results: PubChem BioAssay AID938 (National Center for Advancing Translational Sciences (NCATS), 2007)
Several values for one entry are separate records, joined by “and”; a condition that tells them apart may be missing. Equal values may be shown once. Screen size: about 73,000 compounds; about 1,800 (2.5%) were called active. Not shown: some 13% with an inconclusive outcome. Shown is part of a subset that was picked to be rich in actives. Unmarked numbers belong to inactive results. The call rests on the fitted dose curve; in most records, active means well fitted activation curve with a large enough effect; inconclusive means small, poorly fitted or top-dose-only effect; inactive means no such curve, though single readings can be large or run the other way.

Experiment: qHTS Assay for Agonists of the Thyroid Stimulating Hormone Receptor: Activators of Intracellular cAMP Concentrations in Parental HEK 293; further: nearly all actives have a fitted effect of over 55% in size; on activation: % of control where 0% means no effect
Settings: parental HEK293 CNG cAMP sensor, membrane potential fluorescence; series mostly up to 57.1 µM; activation: at the top concentration
In short: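 Counterscreen for endogenous-receptor signalling: CNG-channel HEK 293 cells report cAMP rise by membrane depolarization. After 60 min dye equilibration with 100 uM RO 20-1724, compounds incubated 30 min before bottom-read fluorescence at 590 nm.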
Potency means the concentration at half of the fitted maximal effect.

Row | Compound | activation | Potency
1 | COc1cc(Cl)c(S(=O)(=O)n2cnc(C)c2)cc1Cl | 12.1% [at 11.4 µM] | 
2 | Cc1ccc(C(c2nnnn2C(C)(C)C)N2CCc3ccccc3C2)cc1 (stereo unspecified) | 10.3% | 
3 | NC(=O)CSC1=Nc2ccccc2C2=NC(CCC(=O)NCc3ccc(F)cc3)C(=O)N12 (stereo unspecified) | 1.88% | 
4 | Cc1cccc(C2c3c(n(C)c(=O)n(C)c3=O)N=C3c4ccccc4C(=O)C32)c1 (stereo unspecified) | -19.4% | 
5 | Cc1nnc(N(Cc2ccco2)C(=O)c2ccno2)s1 | 3.12% | 
6 | COC(=O)c1ccc(COC(=O)c2c(C)nn(Cc3ccccc3Cl)c2Cl)o1 |  | 15.8 µM (active)
7 | O=S(=O)(NCC1CCCO1)c1ccc2ccccc2c1 (stereo unspecified) | 28.1% | 
8 | CCCCn1c(CCCNC(=O)CC)nc2ccccc21 | 14.9% | 
9 | COc1ccc(-c2nc3cnc(N(C)C)nc3n(Cc3cccs3)c2=O)cc1 | 2.64% | 
10 | Cn1nnc(NC(=O)CSc2ncn[nH]2)n1 | 1.91% | 
11 | CCC(=O)c1cc2c(cc1NC(=O)c1cccs1)OCCO2 | -57.7% | 
12 | O=C(O)CC(C(=O)O)C(CC(=O)O)C(=O)O (stereo unspecified) | -7.18% | 
13 | COC(=O)c1ccc(NCC(=O)c2ccccc2)cc1 | 7.18% | 
14 | Cc1cccc2cc(CN(Cc3ccc4c(c3)OCO4)Cc3nnnn3C3CCCC3)c(=O)[nH]c12 |  | 31.6 µM (active)
15 | COC(=O)[C@@H]1CC[C@H](C)[C@@H](c2ccc(C)cc2)N1C(=O)c1ccc(/C=N\O[C@@H](C)c2cn([C@H](CO)Cc3ccccc3)nn2)cc1 | 9.66% [at 11.4 µM] and 5.24% [at 11.4 µM] | 
16 | O=C(O)CSCc1nc2ccccc2s1 | 19.3% | 
17 | Cc1cc(C)c2[nH]c(=O)c(C(c3nnnn3Cc3ccc4c(c3)OCO4)N3CCCC3)cc2c1 (stereo unspecified) | 26.5% | 
18 | COc1ccc(NC(=O)CSc2nnc(-c3cccs3)n2Cc2ccco2)cc1OC | 5.77% | 
19 | Cc1ccccc1C(=O)O | 5.98% | 

Row | Compound | activation | Potency
20 | CCn1c(CNc2ccc(OC)cc2)nnc1SCC(=O)c1ccc(OC)cc1 | 3.65% | 
21 | Cn1nnnc1SCC(=O)N1CCN(Cc2ccccc2)CC1 | -19.6% | 
22 | COCCn1c(-c2ccc(OC)c(OC)c2)nc2ccccc21 | 10.2% | 
23 | CCC1Oc2ccc(Cl)cc2N(CC(=O)O)C1=O (stereo unspecified) | 9.51% | 
24 | O=C(O)c1ccc(Cl)c(S(=O)(=O)Nc2ccccc2Cl)c1 | 5.29% | 
25 | CCOc1cc(/C=N/O)cc(Br)c1OC | 15% [at 11.4 µM] | 
26 | Cc1ccccc1NC(=O)c1cc(S(=O)(=O)N2CCOCC2)cs1 | -8.26% | 
27 | O=C(CSc1nnc(-c2cccnc2)n1Cc1ccco1)c1ccc(Cl)cc1 | 19.9% | 
28 | CCC(c1nnnn1Cc1ccco1)N(Cc1cc2cc(OC)ccc2[nH]c1=O)C1CCCCC1 (stereo unspecified) |  | 10 µM (active)
29 | O=C1OCCC=C1[C@@H](O)CCc1ccccc1 | -4.2% [at 11.4 µM] | 
30 | COc1ccc(-c2nnc(SCC(=O)c3ccco3)n2-c2ccccc2)cc1 | 11.6% | 
31 | O=C(CSc1n[nH]c(-c2cccnc2)n1)Nc1ccnc2ccccc12 | 17.3% | 
32 | CC(C)n1c(SCC(=O)Nc2ccccc2N2CCCCC2)nc2c1c(=O)n(C)c(=O)n2C |  | 20 µM (active)
33 | CCOC(=O)c1nc(-c2ccc3c(c2)OCO3)[nH]c1C | 20.4% | 
34 | COc1ccc(OC)c(C(=O)c2coc3ccc(OC)cc23)c1 |  | 10 µM (active)
35 | CC1CCN(C(=O)Cn2cc(C(=O)c3ccco3)c3ccccc32)CC1 |  | 20 µM (active)
36 | O=C(CSC1=Nc2ccccc2C2=NC(c3ccccc3)C(=O)N12)NCC1CCCO1 (stereo unspecified) | -0.0353% | 
37 | O=S(=O)(c1cccs1)N1CCN(Cc2ccccc2)CC1 | 8.66% | 
38 | CCc1ccc(-c2nnn(Cc3nn[nH]n3)n2)cc1 | 16% | 

Row | Compound | activation | Potency
39 | O=C(Nc1ccc2c(c1)OCCO2)c1ccncc1 | 9.97% | 
40 | N#CCCN1CCN(S(=O)(=O)c2ccc(S(=O)(=O)NC3CC3)cc2)CC1 | 2.86% | 
41 | Cc1cc(N2CCN(Cc3ccc4c(c3)OCO4)CC2)n2ncnc2n1 | 7.27% | 
42 | CCc1ccc2oc(=O)cc(CN3CCCCC3C)c2c1 (stereo unspecified) |  | 25.1 µM (active)
43 | CCC/C=C(\CCC)C(NC(=O)Cc1ccccc1)c1ccc(C(=O)OC)cc1 (stereo unspecified) |  | 15.8 µM (active)
44 | COc1ccccc1Nc1ncnc2c1oc1ccccc12 |  | 31.6 µM (active)
45 | O=C(NC(=O)c1ccc(Cl)c(Cl)c1)OC1CCS(=O)(=O)C1 (stereo unspecified) | 17.7% | 
46 | Nc1nonc1-c1nc2ccccc2n1CCC(=O)O | 2.08% | 
47 | CCOC(=O)C1CCN(c2ncnc3c2oc2ccc(Br)cc23)CC1 |  | 25.1 µM (active)
48 | CC(Cc1ccccc1)C(=O)N(C)Cc1ccccc1 (stereo unspecified) | 16.5% | 
49 | Cc1ccc(-c2nn(CC(C)(C)C)c3ncnc(N)c23)cc1 | -5.59% | 
50 | Cc1cc(C)cc(C#CC2C=CC(Oc3ccc(C4CCCC4)cc3)C(CO)O2)c1 (stereo unspecified) | 16.7% [at 11.4 µM] | 
51 | CCOC(=O)c1cc2sccc2n1Cc1ccc(C#N)cc1 |  | 15.8 µM (active)
52 | Fc1ccccc1C(c1nnnn1Cc1ccc2c(c1)OCO2)N1CCN(Cc2ccccc2)CC1 (stereo unspecified) | -1.23% | 
53 | COc1ccc(-c2nn3c(-c4ccccc4)nnc3s2)cc1OC | 28.3% | 
54 | COCn1c(COc2ccccc2)nc2ccccc21 | 25.1% [at 11.4 µM] | 
55 | CCc1nc(Nc2ccc3nccnc3c2)c2oc3ccccc3c2n1 | 3.36% | 
56 | COC(=O)C(C(=O)OC)[C@@H]1CCCC(=O)C1 | 4.23% [at 11.4 µM] | 
